“And” between values parts separate entries of the source, which are not always exact repeats. Equal entries are not always repeated. Inconclusive results are not listed. The source holds several records for some structures; these can differ, active in one and inactive in another. The source made the active and inactive calls. Rule for the calls: active = hit-call score of the fitted dose curve at least 0.9, where 1 is the maximum; inconclusive = response in the unintended direction; inactive = score below 0.9.

We go through 38 compounds from PubChem BioAssay (EPA / NIEHS).

Cellular tumor antigen p53 (Homo sapiens), sequence (P04637 whole entry, looked up, the tested form may be a part): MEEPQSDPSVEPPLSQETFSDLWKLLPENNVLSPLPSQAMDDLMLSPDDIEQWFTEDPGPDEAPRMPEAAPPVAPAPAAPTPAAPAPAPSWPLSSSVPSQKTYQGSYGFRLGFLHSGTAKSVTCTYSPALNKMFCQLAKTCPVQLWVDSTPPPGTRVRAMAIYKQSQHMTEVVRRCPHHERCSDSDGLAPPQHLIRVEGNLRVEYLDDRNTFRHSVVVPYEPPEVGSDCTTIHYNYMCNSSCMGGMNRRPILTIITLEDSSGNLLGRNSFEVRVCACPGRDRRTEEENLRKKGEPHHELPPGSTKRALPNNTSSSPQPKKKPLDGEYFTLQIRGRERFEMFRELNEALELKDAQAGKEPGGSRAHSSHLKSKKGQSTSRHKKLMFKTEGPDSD

The experiment addresses Cellular tumor antigen p53 (Homo sapiens) (UniProt P04637). The experiment is described as follows: TOX21_p53_BLA_p2_ratio: Tox21 HCT-116 p53 Agonism Beta-lactamase Assay, Ratio, Phase 2 (AID 2283592). An excerpt:
TOX21_p53_BLA_p2 is a cell-based, single-readout assay that uses HCT116, a human intestinal cell line, […] in a 1536-well plate.TOX21_p53_BLA_p2_ratio is an assay readout measuring reporter gene via receptor activity and designed using inducible reporter (beta lactamase induction) detected with GAL4 b-lactamase reporter gene. The signal is derived from the ratio of cleaved (ch2) to uncleaved (ch1) reporter gene substrate used as the measure of target activity.Data from the assay component TOX21_p53_BLA_p2_ratio was analyzed into 1 assay endpoint. This assay endpoint, TOX21_p53_BLA_p2_ratio, was analyzed in the positive analysis fitting direction relative to DMSO as the negative control and baseline of activity. Using a type of inducible reporter, gain-of-signal activity can be used to understand changes in the reporter gene as they relate to the gene TP53. Furthermore, this assay endpoint can be referred to as a primary readout, because this assay has produced multiple assay endpoints and this ratio serves a reporter gene function to understand target activity. To generalize the intended target to other relatable targets, this assay endpoint is annotated to the DNA binding intended target family, where the subfamily is tumor suppressor.
Thawing Method: Place 14 mL of pre-warmed thaw medium into a 15 mL of conical tub. Remove the vial of cells to be thawed from liquid nitrogen and thaw rapidly by placing at 37C in a water bath with gentle agitation for 1-2 minutes. Decontaminate the vial by wiping with 70% ethanol before opening in a biological safety cabinet. Transfer the vial contents drop-wise into 14 mL of thaw medium in a sterile 15-mL conical tub. Centrifuge cells at 900 rpm for 4 minutes and resuspend in thaw medium. Transfer contents to the T75 tissue culture flask containing Thaw Medium and place flask in a humidified 37C/5% CO2 incubator. Switch to growth medium at first passage.Propagation Method: Aspirate medium, rinse once in DPBS, add 0.25% Trypsin/EDTA and swirl to coat the cell evenly. Add an equal volume of Growth Medium to inactivate Trypsin after 2-3 minutes incubation at 37C. Centrifuge cells at 900 rpm for 4 minutes and resuspend in growth medium. Cell should be passage or fed at least twice a week.Assay Protocol: Harvest cells from culture in growth medium and resuspend in assay medium. 2.2 Dispense 4000 cells/5 uL/well into 1536-well black/clear bottom plates using a Multidrop dispenser. After the cells were incubated at 37C for 5 hours, 23 nL of compounds dissolved in DMSO were transferred to the assay plate by a PinTool resulting in a 217-fold dilution. Incubate the plates for 16 hours at 37C, 5% CO2. Add 1 uL of 6X LiveBLAzer FRET B/G (CCF4-AM) Substrate Mixture to each well using a BioRAPTR dispenser and incubate the plates at room temperature for 2 hours. Measure fluorescence intensity at 460 and 530 nm emission and 405 nm excitation by an Envision detector. Data is expressed as the ratio of 460nm/530nm emissions. Add 4 uL of Cell-titer Glo to each well using BioRAPTR and incubate the plates at room temperature for 2 hours. Measure fluorescence intensity by a VewLux plate reader.
The term AC50 denotes the concentration at which the activity in the assay is half-maximal. As to `CCOC(=O)OC1=C(c2cc(C)ccc2C)C(=O)NC12CCC(OC)CC2` (stereo not given), the AC50 is 46.1 µM (active). For the compound `OCCCCO`, the result was inactive. `CC(C)(C1CCC(O)CC1)C1CCC(O)CC1` (stereo not given): the outcome was inactive.

As for `CCOP(=S)(OCC)OP(=S)(OCC)OCC`, the outcome was inactive. Regarding `CCC[CH2][Sn]([Cl])([Cl])[CH2]CCC`, the AC50 is 1.59 µM (active) and 14.3 µM (active). For the compound `CCCCC(CC)C(=O)Cl` (stereo not given), the result was inactive. On the same count and under the same terms, to `CCOP(=O)(OCC)OC(=CCl)c1ccc(Cl)cc1Cl` belongs “inactive”.

For the compound `CCN(N=O)C(N)=O`, the result was inactive.

With `Cc1cc(Cl)ccc1OCCCC(=O)O`, the outcome was inactive. Turning to `CC(C)[N+](=O)[O-]`, the result was inactive. For `Clc1cc(C(Cl)(Cl)Cl)cnc1Cl`, the result was inactive. Take `C[C@H]1C(=O)O[C@@H]2CCN3CC=C(COC(=O)[C@](C)(O)[C@]1(C)O)[C@H]23`: the outcome was inactive. In the case of `Cc1cc(SCc2sc(-c3ccc(C(F)(F)F)c(F)c3)nc2C)ccc1OCC(=O)O`, the AC50 is 54.1 µM (active).

For `O=[N+]([O-])c1ccc(Cl)c([N+](=O)[O-])c1`, the result was inactive and the AC50 was 75.5 µM (active).

For `O=S(=O)(c1ccc(Cl)cc1)c1cc(Cl)c(Cl)cc1Cl`, the outcome was inactive. Same read-out and setting: to `OC[P+](CO)(CO)CO` belongs “inactive”. Take `COP(=S)(OC)Oc1cc(Cl)c(I)cc1Cl`: the AC50 is 73.9 µM (active). Regarding `N#CCC#N`, the result was inactive.

On to `CC(c1ccc(O)cc1)c1ccc(O)cc1`, for which the result was inactive.

Take `O=C(NC(=O)c1c(F)cccc1F)Nc1cc(Cl)c(F)c(Cl)c1F`: the outcome was inactive. Same read-out and setting: to `Nc1nc(N)nc(Cl)n1` belongs “inactive”; to `CC1(C)[C@H](C(=O)O[C@H](C#N)c2cccc(Oc3ccccc3)c2)[C@@H]1/C=C(\Cl)C(F)(F)F`, “inactive”; to `CCOc1ccc(N)cc1`, “inactive”. `O=C(CCl)NCO`: the outcome was inactive.

Take `Cc1cc(C(C)(C)c2ccc(O)c(C)c2)ccc1O`: the AC50 is 30.2 µM (active). As to `CCN(CC)C(=O)C(Cl)=C(C)OP(=O)(OC)OC`, the outcome was inactive. Take `Cc1cccc(C)c1NC(=O)CN1CCCC1=O`: the result was inactive. Regarding `O=C(NC(=O)c1c(F)cccc1F)Nc1cc(Cl)c(Oc2ncc(C(F)(F)F)cc2Cl)c(Cl)c1`, the AC50 is 6.18 µM (active).

`CCOP(=S)(OCC)SCSc1cc(Cl)ccc1Cl`: the outcome was inactive. As to `CN(C)c1ccc(N=O)cc1`, the result was inactive and the AC50 is 75.7 µM (active). Regarding `O=C(Cc1ccccc1)OCCc1ccccc1`, the result was inactive.

Turning to `CCCCCCCCCCCCCl`, the outcome was inactive. Take `Cc1cc(-c2cc(C)c(N)c(C)c2)cc(C)c1N`: the result was inactive. With `N#Cc1ccc(Cl)cc1`, the result was inactive. With `CCOP(=S)(OCC)Oc1ccc(Cl)cc1Cl`, the result was inactive.

As to `CCOC(=O)CC(=O)CCl`, the outcome was inactive.

As for `Cc1ccccc1OP(=O)(Oc1ccccc1C)Oc1ccccc1C`, the result was inactive.

With `CCOC(=O)C(SP(=S)(OC)OC)c1ccccc1` (stereo not given), the outcome was inactive.
